Measured values: PubChem BioAssay (NCATS)
“And” between values parts separate entries of the source, which are not always exact repeats. Equal entries are not always repeated. A number with no mark means an inactive call. Records with an inconclusive call do not appear. Where a call stands in place of a potency, no number is given. The source made the active and inactive calls. Unless noted, calls come from the whole dose curve; as a rule, active = well fitted curve in the direction sought with a large enough effect; inconclusive = small, poorly fitted or top-dose-only effect, or another doubt; inactive = no such curve, though single readings can be large; an effect the other way counts as inactive or inconclusive.

Tests used:
[1] = biological target: Tumor necrosis factor (Homo sapiens) (UniProt P01375); assay: qHTS assay to identify small molecules that stimulate Tumor Necrosis Factor-alpha (TNF-alpha) secretion (AID 651757; active = well fitted curve in the direction sought with a large enough effect in the signal ratio; the % refers to the signal ratio)
Outline: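 Using 3000 THP-1 cells per well, compounds and controls were applied for 17 hrs at 37 C. Detection followed with two labeled anti-TNF-alpha antibodies (cryptate donor, XL665 acceptor) for 3 hr at room temperature, measured by TR-FRET.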

[2] = qHTS assay to identify small molecules that stimulate interleukin-8 (IL-8) secretion (AID 651758; active = well fitted activation curve with a large enough effect in the signal ratio; the % refers to the signal ratio)
Outline: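 Secreted IL-8 measured homogeneously by TR-FRET (two labelled anti-IL-8 antibodies, 1-3 h at room temperature) after a 16 h, 37 C compound treatment of THP-1 cells at 2000 cells/well.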

[3] = biological target: Peroxisome proliferator-activated receptor alpha (Homo sapiens) (UniProt Q07869); assay: qHTS assay for small molecule agonists of the peroxisome proliferator-activated receptor alpha (PPARalpha) signaling pathway (AID 651778); conditions: PathHunter PPARalpha complementation, chemiluminescence, 6 h; stronger effect = higher value
Outline: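 Chemiluminescence from complemented enzyme reported PPARalpha activation in cells after 6 hr of compound treatment at 37 C. The detection reagent was incubated for 60 min at room temperature, and compounds were scored as agonists.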

[4] = biological target: Nuclear receptor ROR-gamma (Homo sapiens) (UniProt P51449); assay: qHTS assay for small molecule antagonists of the retinoid-related orphan receptor gamma (ROR-gamma) signaling pathway (AID 651802);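 note: CHO cells with doxycycline-induced ROR-gamma expression; luciferase reporter luminescence driven by ROR response element; series mostly up to about 92 µM; nearly all actives have a fitted effect of over 60% in size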
Outline: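 Doxycycline-induced reporter activity in engineered CHO cells (TET-inducible ROR, RORE-LUC) was measured by luminescence after 16hr compound exposure at 37C.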

[5] = qHTS assay for small molecule antagonists of the retinoid-related orphan receptor gamma (ROR-gamma) signaling pathway - cell viability counter screen (AID 720652; active = well fitted curve in the direction sought with a large enough effect in the repeat runs; an effect the other way counts as inactive or inconclusive;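 note: CHO reporter cells with doxycycline-induced ROR-gamma expression; series mostly up to about 92 µM; compound exposure lasted 16 hr before ATP read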)
Outline: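 ATP-based viability readout in the ROR-gamma reporter CHO cells after 16 hr compound exposure under doxycycline induction.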

[6] = qHTS Assay for Identifying Gametocytocidal Compounds (AID 743244);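 note: actives lower the fluorescent signal which means gametocytes are killed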; conditions: P. falciparum 3D7 stage III-V gametocytes, alamarBlue, 72 h; max response: stronger effect = lower value
Outline: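 Viability read-out was resazurin reduction (alamarBlue, 24 h) measured at Ex 525/Em 598 nm. Beforehand, late-stage (III-V) 3D7 P. falciparum gametocytes at 20,000 cells/well were incubated with compound 72 h at 37C under 5% CO2.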

[7] = qHTS assay for cell viability of HEK293 cells (AID 743288); conditions: ATP luminescence (CellTiter-Glo), 18 h; max response: stronger effect = lower value; note: nearly all actives have a fitted effect of over 50% in size
Outline: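 HEK293, 18 h, 37 C, ATP luminescence. Cells at 2,000/well were allowed at least 5 h to settle before dosing; CellTiter-Glo developed 30 min at RT.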

[8] = qHTS assay for cell viability of the p53RE-bla HCT-116 cell line (AID 743292); note: nearly all actives have a fitted effect of over 55% in size
Outline: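 HCT-116 p53RE-bla cells seeded 4,000/well; 5 h at 37 C; compound (DMSO) added; 16 h at 37 C; CellTiter-Glo added, 30 min RT; luminescence read.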

[9] = biological target: Arylsulfatase A (Homo sapiens) (UniProt P15289); assay: qHTS screen for enhancers of Arylsulfatase A (ASA1): LOPAC Validation Assay (AID 720538); note: potency is the fitted concentration of half-maximal effect
Outline: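 Cell-based enhancement test: residual ASA activity in SV40-transformed I179S patient fibroblasts is measured by pNCS turnover (0.5mM final, 14h, room temperature) following 48h compound incubation; higher fluorescence indicates activation.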

[10] = qHTS for compounds that reverse cellular toxicity of Amyloid beta (A-beta) peptide in yeast: LOPAC Validation Assay (AID 720559)
Outline: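 Here, A-beta-toxic yeast grow with test compounds at 30 C for 48 hr before optical density at 600 nm is recorded; data are normalized against DMSO and the FeCl3-clioquinol control.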

[11] = qHTS for Activators of Parkin Expression: LOPAC Validation Assay (NLuc Reporter) (AID 720572; note: potency is the fitted concentration of half-maximal effect)
Outline: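 Compound effects on Parkin promoter activity were measured as NanoLuc luminescence after 24 h at 37 C. The neuronal reporter line also carried FLuc, which was read first. LOPAC compounds were tested at 7 concentrations, with normalization to DMSO (0%) and positive control (100%).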

[12] = qHTS for Activators of Parkin Expression: LOPAC Validation Assay (FLuc Reporter) (AID 720573)
Outline: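 Readout is FLuc luminescence from neuronal reporter cells (Parkin promoter, FLuc plus NLuc) after 24 h compound exposure in dose response. Values normalized to neutral DMSO and positive-control compounds.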

[13] = biological target: T1, Hexokinase-4 (Homo sapiens) + Glucokinase regulatory protein (Homo sapiens) (UniProt P35557+Q14397); assay: qHTS assay for inhibitors of recombinant human GCK-GKRP interaction: Diaphorase-coupled assay (AID 743205)
Outline: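 Signal derives from resorufin generated by diaphorase, linked to GCK turnover of glucose (5 mM) and ATP (0.4 mM). Enzyme complex was added after a 20-minute compound preincubation and monitored for 30 minutes.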

[14] = biological target: T1, Hexokinase-4 (Homo sapiens) + Glucokinase regulatory protein (Homo sapiens); assay: qHTS assay for inhibitors of recombinant human GCK-GKRP interaction: ADP-Glo assay (AID 743206)
Outline: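 Pin-transferred compounds meet a 15 nM GST-GCK/15 nM FLAG-GKRP/2 uM S6P mix (dispense concentrations). ATP is then added to 0.4 mM final with 5 mM glucose, and the reaction runs 60 min at room temperature. ADP is quantified luminescently.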

[15] = biological target: T1, Hexokinase-4 (Homo sapiens) + Glucokinase regulatory protein (Homo sapiens); assay: qHTS assay for inhibitors of recombinant human GCK-GKRP interaction: HTRF assay (AID 743207)
Outline: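 Titration screening format: recombinant GST-GCK and FLAG-GKRP at 5 nM, S6P at 2 uM, labelled anti-tag antibodies, 60 min at RT, dual-wavelength HTRF readout.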

[16] = qHTS assay for small molecule agonists of the antioxidant response element (ARE) signaling pathway measured by Nrf2-dependant transcriptional activity (AID 720636; active = well fitted curve in the direction sought with a large enough effect in the repeat runs; an effect the other way counts as inactive or inconclusive;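 note: HepG2 cells with an ARE-driven luciferase reporter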)
Outline: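 Cells: ARE-luc HepG2 with Nrf2-responsive luciferase. Medium contained 1% dialyzed FBS. Compound exposure lasted 16 hr at 37 C and 5% CO2, followed by ONE-Glo luciferase detection.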

[17] = qHTS assay for small molecule agonists of the antioxidant response element (ARE) signaling pathway measured by Nrf2-dependant transcriptional activity - cell viability counter screen (AID 720653; active = well fitted curve in the direction sought with a large enough effect in the repeat runs; an effect the other way counts as inactive or inconclusive); conditions: ARE-bla HepG2 viability, CellTiter-Glo ATP luminescence, 16 h; max response: stronger effect = lower value
Outline: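 Cytotoxicity counter screen: intracellular ATP quantified by CellTiter-Glo luminescence in the same ARE-bla HepG2 plates, after 16 h compound exposure and a 2 h beta-lactamase substrate step.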

[18] = qHTS assay for small molecule disruptors of the mitochondrial membrane potential - 5 hr assay (AID 651755; calls by dose curve; note: nearly all actives have a fitted effect of over 40% in size)
Outline: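 Membrane-potential dye readout: red aggregate (540 ex/590 em) versus green monomer (490 ex/535 em) fluorescence after 30 min dye loading, following 5 hr compound exposure at 37C of overnight-plated HepG2 cells.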

Arylsulfatase A (Homo sapiens), sequence (P15289 whole entry, looked up): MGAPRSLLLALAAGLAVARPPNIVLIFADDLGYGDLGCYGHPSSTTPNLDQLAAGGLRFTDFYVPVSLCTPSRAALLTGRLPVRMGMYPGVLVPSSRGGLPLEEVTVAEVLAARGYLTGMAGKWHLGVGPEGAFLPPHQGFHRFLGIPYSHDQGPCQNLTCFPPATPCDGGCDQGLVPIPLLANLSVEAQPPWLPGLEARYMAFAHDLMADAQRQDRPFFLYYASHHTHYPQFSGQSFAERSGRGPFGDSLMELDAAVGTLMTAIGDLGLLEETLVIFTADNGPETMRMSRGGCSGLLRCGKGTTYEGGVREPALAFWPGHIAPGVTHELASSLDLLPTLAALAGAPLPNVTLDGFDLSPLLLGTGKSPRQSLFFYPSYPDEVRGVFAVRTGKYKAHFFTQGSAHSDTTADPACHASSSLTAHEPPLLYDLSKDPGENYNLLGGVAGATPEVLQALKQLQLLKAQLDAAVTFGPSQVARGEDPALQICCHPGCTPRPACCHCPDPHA
Tumor necrosis factor (Homo sapiens), sequence (P01375 whole entry, looked up): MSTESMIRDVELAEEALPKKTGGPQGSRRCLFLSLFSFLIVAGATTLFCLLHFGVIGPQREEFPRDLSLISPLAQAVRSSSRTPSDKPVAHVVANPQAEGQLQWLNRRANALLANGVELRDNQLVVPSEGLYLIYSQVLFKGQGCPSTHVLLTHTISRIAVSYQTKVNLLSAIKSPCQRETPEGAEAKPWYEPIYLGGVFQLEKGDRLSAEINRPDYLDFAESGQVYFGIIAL
Peroxisome proliferator-activated receptor alpha (Homo sapiens), sequence (Q07869 whole entry, looked up): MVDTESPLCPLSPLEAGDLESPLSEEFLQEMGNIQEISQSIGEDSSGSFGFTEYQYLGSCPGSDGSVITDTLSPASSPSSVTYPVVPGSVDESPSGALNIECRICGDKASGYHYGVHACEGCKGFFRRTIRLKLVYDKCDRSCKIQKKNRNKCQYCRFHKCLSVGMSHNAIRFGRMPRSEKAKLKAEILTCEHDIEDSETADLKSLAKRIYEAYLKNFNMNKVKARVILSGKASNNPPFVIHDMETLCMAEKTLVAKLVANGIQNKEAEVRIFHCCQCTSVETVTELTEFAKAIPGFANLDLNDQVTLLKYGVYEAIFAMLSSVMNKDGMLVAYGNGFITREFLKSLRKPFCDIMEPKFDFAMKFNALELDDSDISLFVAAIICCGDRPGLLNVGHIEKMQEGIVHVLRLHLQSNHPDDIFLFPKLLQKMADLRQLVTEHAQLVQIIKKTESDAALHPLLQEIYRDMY
T1 sequence (P35557 whole entry, looked up): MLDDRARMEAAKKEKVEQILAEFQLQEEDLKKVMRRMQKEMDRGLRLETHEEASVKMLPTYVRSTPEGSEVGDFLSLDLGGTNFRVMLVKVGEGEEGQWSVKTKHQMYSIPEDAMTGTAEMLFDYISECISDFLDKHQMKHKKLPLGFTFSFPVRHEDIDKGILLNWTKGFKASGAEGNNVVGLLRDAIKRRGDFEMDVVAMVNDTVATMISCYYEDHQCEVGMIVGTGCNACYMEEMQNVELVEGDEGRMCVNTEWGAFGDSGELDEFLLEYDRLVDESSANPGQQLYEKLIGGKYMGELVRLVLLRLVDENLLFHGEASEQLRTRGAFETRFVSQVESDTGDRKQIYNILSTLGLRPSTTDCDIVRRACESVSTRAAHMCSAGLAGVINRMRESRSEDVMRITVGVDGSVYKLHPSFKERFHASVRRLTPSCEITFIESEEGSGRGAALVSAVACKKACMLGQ
T1 sequence (Q14397 whole entry, looked up): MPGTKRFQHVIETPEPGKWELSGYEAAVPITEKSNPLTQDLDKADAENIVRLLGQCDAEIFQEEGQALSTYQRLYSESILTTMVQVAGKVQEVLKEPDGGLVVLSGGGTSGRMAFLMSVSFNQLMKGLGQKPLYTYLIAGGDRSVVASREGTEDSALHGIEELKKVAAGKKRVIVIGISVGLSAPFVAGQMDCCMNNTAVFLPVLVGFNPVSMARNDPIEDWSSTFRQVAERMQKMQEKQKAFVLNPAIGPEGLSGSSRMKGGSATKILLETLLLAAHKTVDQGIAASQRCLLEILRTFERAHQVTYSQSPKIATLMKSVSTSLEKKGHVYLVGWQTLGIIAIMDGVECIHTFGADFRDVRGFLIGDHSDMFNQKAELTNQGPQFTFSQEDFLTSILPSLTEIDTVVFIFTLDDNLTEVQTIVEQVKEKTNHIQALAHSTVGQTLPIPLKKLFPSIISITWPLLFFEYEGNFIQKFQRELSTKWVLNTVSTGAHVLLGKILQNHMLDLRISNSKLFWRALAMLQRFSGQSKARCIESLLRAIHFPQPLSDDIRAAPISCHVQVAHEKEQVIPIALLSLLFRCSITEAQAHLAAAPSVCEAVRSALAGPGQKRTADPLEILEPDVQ
Nuclear receptor ROR-gamma (Homo sapiens), sequence (P51449 whole entry, looked up): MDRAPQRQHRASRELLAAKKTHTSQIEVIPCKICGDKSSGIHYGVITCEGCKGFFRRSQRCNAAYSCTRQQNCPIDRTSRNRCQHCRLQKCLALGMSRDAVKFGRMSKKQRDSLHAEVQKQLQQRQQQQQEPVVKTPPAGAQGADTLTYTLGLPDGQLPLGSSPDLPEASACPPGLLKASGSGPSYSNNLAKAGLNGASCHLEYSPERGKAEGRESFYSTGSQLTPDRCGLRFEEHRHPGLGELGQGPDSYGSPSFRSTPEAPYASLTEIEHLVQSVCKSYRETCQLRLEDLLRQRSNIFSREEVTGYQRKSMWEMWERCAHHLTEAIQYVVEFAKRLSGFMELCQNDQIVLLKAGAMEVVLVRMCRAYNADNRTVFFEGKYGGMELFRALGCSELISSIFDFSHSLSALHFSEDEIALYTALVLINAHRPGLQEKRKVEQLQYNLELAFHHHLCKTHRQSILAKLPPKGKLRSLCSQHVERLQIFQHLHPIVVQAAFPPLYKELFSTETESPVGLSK

NC(=Nc1ccccc1)Nc1ccccc1
outcome [1]: inactive
Potency [2]: inactive
max response [3]: -2.99% and 6.68%
Potency [4]: inactive
outcome [5]: inactive
max response [6]: 5.26% and -9.95%
max response [7]: -13.7% and -2.76%
outcome [8]: inactive

CN1C[C@H](C(=O)N[C@]2(C)O[C@@]3(O)[C@@H]4CCCN4C(=O)[C@H](Cc4ccccc4)N3C2=O)C[C@@H]2c3cccc4[nH]cc(c34)C[C@H]21
Potency [9]: inactive
outcome [10]: inactive
Potency [11]: inactive
outcome [12]: inactive
outcome [13]: inactive
outcome [14]: inactive
Potency [15]: inactive

CC(N=C(NC#N)Nc1ccncc1)C(C)(C)C (configuration not stated)
Potency [9]: inactive
outcome [10]: inactive
Potency [11]: inactive
outcome [12]: inactive
outcome [13]: inactive
outcome [14]: inactive
Potency [15]: inactive
max response [6]: 14.1% and -10.9%

NC(N)=N/N=C/c1c(Cl)cccc1Cl
Potency [9]: inactive
outcome [10]: inactive
Potency [11]: inactive
outcome [12]: inactive
outcome [13]: inactive
outcome [14]: inactive
Potency [15]: inactive

CN(C)CC/C=C1\c2ccccc2COc2ccccc21
Potency [9]: inactive
outcome [10]: inactive
Potency [11]: inactive
outcome [12]: inactive
outcome [13]: inactive
outcome [14]: inactive
Potency [15]: inactive
max response [6]: 1.05% and 7.48%

CCC(=O)c1ccc2c(c1)N(CCCN(C)C)c1ccccc1S2
Potency [9]: inactive
outcome [10]: inactive
Potency [11]: inactive
outcome [12]: inactive
outcome [13]: inactive
outcome [14]: inactive
Potency [15]: inactive

COC(=O)C1=C(C)NC(C)=C(C(=O)OCCN(C)Cc2ccccc2)C1c1cccc([N+](=O)[O-])c1 (configuration not stated)
Potency [9]: inactive
outcome [10]: inactive
Potency [11]: 16.4 µM (active)
outcome [12]: inactive

CC(=O)[C@@]1(O)CC[C@H]2[C@@H]3CCC4=CC(=O)CC[C@]4(C)[C@H]3CC[C@@]21C
max response [3]: -2.31%
outcome [10]: inactive
Potency [11]: inactive
outcome [12]: inactive
outcome [16]: inactive
max response [17]: -7.45%
outcome [14]: inactive
Potency [15]: inactive
max response [6]: 5.26% and 15.8%
max response [7]: -17.3%
outcome [8]: inactive

CCCCOCCOCCOCc1cc2c(cc1CCC)OCO2
Potency [18]: inactive
outcome [1]: inactive
max response [3]: -0.481% and -4.29%
outcome [16]: inactive
outcome [5]: inactive
max response [17]: -10.7% and -4.66%
max response [6]: 3.05%
max response [7]: -11.4% and -13.4%
outcome [8]: inactive

CN=C(NC#N)NCCSCc1nc[nH]c1C
outcome [1]: inactive
max response [3]: 0.401%
Potency [4]: inactive
outcome [10]: inactive
Potency [11]: inactive
outcome [16]: inactive
outcome [5]: inactive
max response [17]: 0.359%
outcome [13]: inactive
outcome [14]: inactive
Potency [15]: inactive
max response [6]: 2.14% and 13.4%
max response [7]: -3.45%
outcome [8]: inactive

CNCCCN1c2ccccc2CCc2ccccc21
Potency [9]: 21.3 µM (active)
outcome [10]: inactive
Potency [11]: inactive
outcome [12]: inactive
